Among the test systems are MOLT-4 leukemia; RPMI-8226 leukemia; OVCAR-8 ovarian; OVCAR-5 ovarian; OVCAR-4 ovarian; SK-OV-3 ovarian; IGROV1 ovarian; OVCAR-3 ovarian; HS 578T breast; NCI/ADR-RES ovarian; T-47D breast; BT-549 breast; MDA-MB-435 melanoma; SW-620 colon; MCF7 breast; HCT-116 colon; HCC-2998 colon; KM12 colon; SR leukemia.
Holding throughout (assay): NCI-60 one-dose screen, 48 h (100 = growth as untreated, 0 = no growth, -100 = all killed)
Settings in all cases: 10 µM unless noted

This note sets out measurements from PubChem BioAssay (NCI).

This is part of a sample that, as a whole, favours compounds with a hit. Of some 83,000 tested, about 20% had one in any assay.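 Assay: single dose, 48 h. Readout: percent growth (0 = no net growth; negative = cell death). Active: <10.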 Unmarked numbers belong to inactive results. The source made the active and inactive calls.

As for `COC1=CC(=O)O[C@@H](/C=C/c2ccc3c(c2)OCO3)C1`, the growth was 91% in the assay with MOLT-4 leukemia; 49.9% in the assay with RPMI-8226 leukemia; 99.3% with OVCAR-8 ovarian; 95.7% in the assay with OVCAR-5 ovarian; 112% in the assay on OVCAR-4 ovarian; 110% with SK-OV-3 ovarian. Also, the growth was 99.2% with IGROV1 ovarian; 153% with OVCAR-3 ovarian; 95.1% in the assay with HS 578T breast; 95.7% in the assay with NCI/ADR-RES ovarian; 93.2% in the assay on T-47D breast; 95% in the assay with BT-549 breast. Moreover, the growth in the assay on MDA-MB-435 melanoma was 100%; with SW-620 colon, 104%; in the assay with MCF7 breast, 99.7%; in the assay on HCT-116 colon it was 105%; in the assay on HCC-2998 colon, 111%; with KM12 colon, 103%.
Turning to `O=C1NC(=O)C(=Cc2ccc(OCCCCC3CCCCC3)c(Cl)c2)C(=O)N1`, the growth with MOLT-4 leukemia was 96.5%; in the assay on RPMI-8226 leukemia, 97.7%; with OVCAR-8 ovarian it was 101%; with OVCAR-5 ovarian it was 98.8%; with OVCAR-4 ovarian it was 105%; with SK-OV-3 ovarian it was 99.9%. Moreover, the growth is 104% in the assay with IGROV1 ovarian; 106% with OVCAR-3 ovarian; 105% with HS 578T breast; 107% in the assay with NCI/ADR-RES ovarian; 91.6% in the assay on T-47D breast; 95.1% in the assay with BT-549 breast. Moreover, the growth is 102% with MDA-MB-435 melanoma; 98% in the assay on SW-620 colon; 88.8% in the assay with MCF7 breast; 91.3% in the assay with HCT-116 colon; 102% with HCC-2998 colon; 104% in the assay with KM12 colon.
Take `CCOC(=O)[C@@H](C)C[C@H](Cc1ccccc1)NC(=O)c1csc([C@@H](C[C@H](C(C)C)N(C)C(=O)[C@@H](NC(=O)[C@H]2C[C@H](O)CCN2C)C(C)C)OC(C)=O)n1`: the growth with MOLT-4 leukemia is 11.9%; in the assay on RPMI-8226 leukemia, 5.82% (active); in the assay with OVCAR-8 ovarian, 14.8%; in the assay with OVCAR-5 ovarian, 41.8%; with OVCAR-4 ovarian, 35.2%; in the assay with SK-OV-3 ovarian, 7.61% (active). Also, the growth in the assay with IGROV1 ovarian is 20.3%; with OVCAR-3 ovarian it was 5.22% (active); with HS 578T breast, 19.4%; in the assay on NCI/ADR-RES ovarian, 45.3%; in the assay on T-47D breast, 79.4%; in the assay with BT-549 breast, -31.9% (active). Further, the growth with MDA-MB-435 melanoma is -40.9% (active); in the assay with SW-620 colon, 25.1%; in the assay with MCF7 breast, 20%; with HCT-116 colon it was -12.6% (active); with HCC-2998 colon it was 19.6%; with KM12 colon, 5.96% (active).
In the case of `O=C(CC1(O)C(=O)N(Cc2ccccc2)c2ccccc21)c1ccc(C(=O)NCC2CCC3(CC2)OOC2(CCCCC2)OO3)cc1` (stereo not drawn), the growth in the assay with MOLT-4 leukemia is -49.9% (active); in the assay on RPMI-8226 leukemia it was -26.7% (active); in the assay with OVCAR-8 ovarian, -14.8% (active); with OVCAR-5 ovarian, 21%; in the assay with OVCAR-4 ovarian, -36.6% (active); in the assay on SK-OV-3 ovarian, 54.3%. For the same compound, the growth was -41.8% (active) with IGROV1 ovarian; -82.4% (active) in the assay with OVCAR-3 ovarian; -6.26% (active) with HS 578T breast; -47.1% (active) in the assay on NCI/ADR-RES ovarian; -39.1% (active) in the assay with T-47D breast; -31.1% (active) in the assay with BT-549 breast. The growth in the assay on MDA-MB-435 melanoma was -86.5% (active); with SW-620 colon, 6.2% (active); in the assay with MCF7 breast, 9.78% (active); with HCT-116 colon, 15.5%; with HCC-2998 colon it was 73.4%; in the assay with KM12 colon, -73.9% (active).
For `CC(C)(C)C(=O)OCOP(=O)(NCc1ccccc1)C1CCCN(O)C1=O` (stereo not drawn), the growth in the assay on MOLT-4 leukemia was 9.06% (active); in the assay on SR leukemia, 9.38% (active); in the assay on OVCAR-8 ovarian, 14.2%; in the assay with OVCAR-5 ovarian, 94.5%; in the assay with OVCAR-4 ovarian it was 19.9%; in the assay with SK-OV-3 ovarian, 59.7%. The growth in the assay with IGROV1 ovarian was 19.4%; in the assay with OVCAR-3 ovarian, -6.7% (active); in the assay on HS 578T breast it was 14.7%; in the assay on NCI/ADR-RES ovarian, 13.5%; in the assay with T-47D breast, 23.3%; in the assay with BT-549 breast it was 28%. For the same compound, the growth in the assay on SW-620 colon was 30.1%; in the assay with MCF7 breast it was 19.3%; in the assay on HCT-116 colon, 7% (active); with HCC-2998 colon it was 24.7%; in the assay with KM12 colon it was -7.5% (active).
In the case of `COc1ccc(/C=C\c2cc(OC)c(OC)c(OC)c2)cc1NC(=O)/C=C/c1ccc(OC)c(OC)c1`, the growth with MOLT-4 leukemia was 17.3%; with RPMI-8226 leukemia, 53.6%; in the assay with OVCAR-8 ovarian, 44.4%; in the assay on OVCAR-5 ovarian it was 55.4%; in the assay on OVCAR-4 ovarian, 58.7%; with SK-OV-3 ovarian, -19.5% (active). Also, the growth with IGROV1 ovarian was 55.1%; in the assay on OVCAR-3 ovarian it was 1.59% (active); with HS 578T breast it was 31.3%; in the assay with NCI/ADR-RES ovarian, -8.84% (active); in the assay on T-47D breast, 40.2%; in the assay with BT-549 breast, 39.1%. Further, the growth in the assay with MDA-MB-435 melanoma is -51.4% (active); in the assay on SW-620 colon it was 39.2%; in the assay on MCF7 breast, 21.3%; in the assay with HCT-116 colon it was 25%; with HCC-2998 colon, -3.07% (active); in the assay with KM12 colon, 27.3%.
On to `COc1ccc(NC([Se])=NC23CC4CC(CC(C4)C2)C3)cc1`, for which the growth with MOLT-4 leukemia is 5.72% (active); in the assay with RPMI-8226 leukemia, -31.9% (active); in the assay with OVCAR-8 ovarian, -0.307% (active); with OVCAR-5 ovarian, -12.9% (active); in the assay with OVCAR-4 ovarian, 6.53% (active); in the assay with SK-OV-3 ovarian, -18.2% (active). In addition, the growth with IGROV1 ovarian is 3.84% (active); in the assay with OVCAR-3 ovarian it was -32.3% (active); in the assay on HS 578T breast it was -5.52% (active); in the assay on NCI/ADR-RES ovarian it was 1.9% (active); with T-47D breast, -11.7% (active); in the assay on BT-549 breast, 11.3%. In addition, the growth in the assay with MDA-MB-435 melanoma was 20%; in the assay with SW-620 colon it was 2.24% (active); with MCF7 breast, 11.4%; with HCT-116 colon, 1.65% (active); in the assay on HCC-2998 colon it was 14.6%; in the assay with KM12 colon, 5.4% (active).
With `[Au+].[N-]=C=O.c1ccc(CN2[CH-]N(Cc3ccccc3)C(c3ccccc3)=C2c2ccccc2)cc1`, the growth is 76.1% in the assay with MOLT-4 leukemia; 63.9% in the assay on RPMI-8226 leukemia; 98.9% in the assay on OVCAR-8 ovarian; 145% in the assay with OVCAR-5 ovarian; 79.7% in the assay on OVCAR-4 ovarian; 96.8% with SK-OV-3 ovarian. In addition, the growth in the assay with IGROV1 ovarian was 81.1%; in the assay on OVCAR-3 ovarian, 82.6%; in the assay with HS 578T breast, 84.4%; in the assay with NCI/ADR-RES ovarian it was 109%; in the assay on T-47D breast, 52.4%; in the assay on BT-549 breast, 89.8%. In addition, the growth in the assay with MDA-MB-435 melanoma is 101%; with SW-620 colon, 89.6%; in the assay on MCF7 breast, 46.1%; in the assay with HCT-116 colon, 67.6%; in the assay on HCC-2998 colon it was 79.9%; in the assay on KM12 colon, 90.4%.
